Assay results published in PubChem BioAssay (Tox21).
Inconclusive results are not listed. Calls of active or inactive are those of the source. Unless noted, calls come from the whole dose curve; as a rule, active = well fitted curve in the direction sought with a large enough effect in the repeat runs; inconclusive = weak or mixed curves; inactive = no such curve, though single readings can be large; an effect the other way counts as inactive or inconclusive.

Key:
[1] = qHTS assay to identify small molecule antagonists of the androgen receptor (AR) signaling pathway using the MDA cell line in the presence of 0.5 nM R1881 - cell viability counter screen (AID 1259242); note: nearly all actives have a fitted effect of over 45% in size
How it was run: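 Fluorescence from CellTiter-Fluor, which reports protease activity of live cells, was read 30 min after reagent addition to MDA-kb2 cells that had been incubated 16 hr with compound and 0.5 nM R1881.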

[2] = qHTS assay to identify small molecule HDAC inhibitors (AID 1259364); note: top concentration of the series differs between compounds; nearly all actives have a fitted effect of over 45% in size
How it was run: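 Endogenous HDAC class I/II activity was measured in wild-type HCT-116 cells by HDAC-Glo luminescence after 2 h compound treatment.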

[3] = qHTS assay to identify small molecule HDAC inhibitors - cell viability counter screen (AID 1259365); note: series mostly up to about 92 µM; nearly all actives have a fitted effect of over 50% in size
How it was run: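 HCT-116 wild-type, overnight attachment; 2hr drug exposure, 37C; CellTiter-Glo luminescent ATP readout after 30min RT.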

[4] = qHTS assay to identify small molecule antagonists of the sonic hedgehog signaling (Shh) pathway - cell viability counter screen (AID 1259367); note: nearly all actives have a fitted effect of over 55% in size; note: potency is the fitted concentration of half-maximal effect
How it was run: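 Cells: 3T3 Gli1-Luc, 2,000/well, 4 hr pre-incubation. Compounds in DMSO, then conditioned medium. Incubation 24 hr, 37C, 5% CO2. CellTiter-Fluor at 23 hr, 1 hr, fluorescence.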

[5] = qHTS assay to identify small molecule agonists of the sonic hedgehog signaling (Shh) pathway (AID 1259368; calls by dose curve;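 note: NIH/3T3-derived 3T3Gli1-Luc cells carrying a stable Gli1-driven firefly luciferase reporter; series mostly up to about 92 µM; nearly all actives have a fitted effect of over 15% in size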)
How it was run: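 Luminescent signal was taken as a measure of Gli1-controlled luciferase expression in stably transfected NIH/3T3-derived cells that had been treated for 24 hr with compounds delivered in DMSO.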

[6] = qHTS assay to identify small molecule antagonists of the sonic hedgehog signaling (Shh) pathway (AID 1259369; calls by dose curve; note: nearly all actives have a fitted effect of over 45% in size; note: potency is the fitted concentration of half-maximal effect)
How it was run: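 Screening used 3T3Gli1-Luc cells at 2,000 per well, compounds delivered in DMSO, and conditioned medium as agonist stimulus; plates incubated 24hr at 37 C and 5% CO2 before a 30min luciferase step.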

[7] = molecular target: Estrogen receptor beta (Homo sapiens) (UniProt Q92731); assay: qHTS assay to identify small molecule agonists of the estrogen receptor beta (ER-beta) signaling pathway (AID 1259377; active = well fitted activation curve with a large enough effect in the signal ratio in the repeat runs, not every such curve was filed as active; the % refers to the signal ratio)
How it was run: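 qHTS in ER-beta-UAS-bla HEK293T cells: 6 hr settling, then 16 hr compound at 37C, then LiveBLAzer substrate 2 h at RT before fluorescence reading.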

[8] = qHTS assay to identify small molecule agonists of the androgen receptor (AR) signaling pathway in the presence of an antagonist - cell viability counter screen (AID 1259379);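 note: MDA-kb2 human breast cancer cells carrying an MMTV luciferase reporter; series mostly up to about 92 µM; nearly all actives have a fitted effect of over 25% in size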
How it was run: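 In MDA-kb2 cells (human breast carcinoma, MMTV-luciferase), compounds at 15 concentrations plus 3.0uM nilutamide; 16 hr, 37C, 0% CO2; CellTiter-Fluor fluorescence read for viability.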

[9] = qHTS assay to identify small molecule agonists of the estrogen receptor beta (ER-beta) signaling pathway - cell viability counter screen (AID 1259380); note: nearly all actives have a fitted effect of over 30% in size; note: potency is the fitted concentration of half-maximal effect
How it was run: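 Viability of ER-beta-UAS-bla HEK293T cells was determined by CellTiter-Glo luminescence following 16 hr treatment with test compounds at 37C.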

[10] = qHTS assay to identify small molecule antagonists of the estrogen receptor beta (ER-beta) signaling pathway - cell viability counter screen (AID 1259382); note: nearly all actives have a fitted effect of over 55% in size; note: potency is the fitted concentration of half-maximal effect
How it was run: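 Tox21 10K library tested in qHTS format on ER-beta-bla HEK293T cells stimulated with 1nM E2; 16 hr treatment at 37C. Same-well CellTiter-Glo luminescence served as the cell viability measure.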

[11] = qHTS assay to identify small molecule agonists or antagonists of the thyroid stimulating hormone receptor (TSHR) signaling pathway - wild type cell line counter screen (AID 1259384; calls by dose curve)
How it was run: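 Counter screen in untransfected Hek293: compounds (15-point titration, triplicate) plus phosphodiesterase inhibitor Ro20-1724 added after 18 h plating; 30 min RT. Intracellular cAMP via competitive d2/cryptate immunoassay, 1 h incubation.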

[12] = qHTS assay to identify small molecule agonists of the estrogen receptor alpha (ER-alpha) signaling pathway in the presence of an antagonist - cell viability counter screen (AID 1259386);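 note: series mostly up to about 92 µM; cells exposed to compounds for 22 h at 37 °C before the viability read; nearly all actives have a fitted effect of over 30% in size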
How it was run: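 Fluorescent CellTiter-Fluor viability signal from VM7Luc4E2 cells, with the reagent added during the final hour of a 22hr compound exposure at 37C in the presence of 10.0nM ICI-182,780.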

[13] = molecular target: Estrogen receptor beta (Homo sapiens) (UniProt Q92731); assay: qHTS assay to identify small molecule antagonists of the estrogen receptor beta (ER-beta) signaling pathway (AID 1259378; active = well fitted inhibition curve with a large enough effect in the signal ratio in the repeat runs, not every such curve was filed as active; the % refers to the signal ratio)
How it was run: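 Antagonist mode: compounds added to beta-lactamase reporter HEK293T ER-beta-UAS cells stimulated with E2 (1nM final), 16 hr at 37C. LiveBLAzer B/G FRET substrate, 2 hours room temperature, fluorescence read-out.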

[14] = molecular target: Thyrotropin receptor (Homo sapiens) (UniProt P16473); assay: qHTS assay to identify small molecule antagonists of the thyroid stimulating hormone receptor (TSHR) signaling pathway (AID 1259385; calls by dose curve; note: nearly all actives have a fitted effect of over 20% in size)
How it was run: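 Antagonist mode: compound-treated TSHR-expressing HEK293 cells were stimulated with 1.5 ng/mL TSH (final) in presence of Ro20-1724 for 30 min at RT. HTRF cAMP detection after 1 h; each compound tested at 15 concentrations, triplicate.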

[15] = qHTS assay to identify small molecule agonists of the sonic hedgehog signaling (Shh) pathway - cell viability counter screen (AID 1259366); note: nearly all actives have a fitted effect of over 50% in size; note: potency is the fitted concentration of half-maximal effect
How it was run: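 Compounds in DMSO were pin-transferred onto 3T3 Gli1-Luc cells that had settled 4hr; plates then stood 24hr at 37C and 5% CO2. One hour before the end, CellTiter-Fluor was added and fluorescence recorded.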

[16] = molecular target: Androgen receptor (Homo sapiens) (UniProt P10275); assay: qHTS assay to identify small molecule agonists of the androgen receptor (AR) signaling pathway in the presence of an antagonist (AID 1259381; calls by dose curve; note: nearly all actives have a fitted effect of over 15% in size)
How it was run: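 Here, 15-concentration compound series were pin-transferred onto MDA-kb2 MMTV-luciferase cells already dosed with nilutamide (3.0uM final). After 16hr at 37C, ONE-Glo was added and luminescence read 30min later at room temperature.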

[17] = molecular target: Estrogen receptor (Homo sapiens) (UniProt P03372); assay: qHTS assay to identify small molecule agonists of the estrogen receptor alpha (ER-alpha) signaling pathway in the presence of an antagonist (AID 1259383; calls by dose curve; note: top concentration of the series differs between compounds; nearly all actives have a fitted effect of over 15% in size)
How it was run: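 In VM7Luc4E2 cells, 4,000 per well, compounds at 15 concentrations were co-incubated 22hr at 37C with 10.0nM final ICI-182,780. Luminescence from the stably transfected 4×ERE-luciferase reporter was recorded 30min after ONE-Glo addition.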

Measured: Potency

Estrogen receptor beta (Homo sapiens), sequence (Q92731 whole entry, looked up): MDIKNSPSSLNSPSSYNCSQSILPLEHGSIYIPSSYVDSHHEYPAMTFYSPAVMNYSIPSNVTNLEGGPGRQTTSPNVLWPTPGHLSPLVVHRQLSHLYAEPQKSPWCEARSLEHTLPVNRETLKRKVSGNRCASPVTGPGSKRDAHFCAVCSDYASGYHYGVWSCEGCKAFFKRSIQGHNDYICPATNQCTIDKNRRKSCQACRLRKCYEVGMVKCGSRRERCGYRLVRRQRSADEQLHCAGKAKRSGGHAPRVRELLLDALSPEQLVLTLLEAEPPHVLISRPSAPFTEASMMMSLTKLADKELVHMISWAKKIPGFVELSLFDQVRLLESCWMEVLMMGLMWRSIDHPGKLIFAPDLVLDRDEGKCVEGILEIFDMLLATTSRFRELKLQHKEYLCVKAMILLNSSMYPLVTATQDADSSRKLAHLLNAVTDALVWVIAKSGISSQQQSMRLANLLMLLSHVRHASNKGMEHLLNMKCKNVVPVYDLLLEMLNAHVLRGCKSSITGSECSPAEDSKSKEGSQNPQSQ
Thyrotropin receptor (Homo sapiens), sequence (P16473 whole entry, looked up): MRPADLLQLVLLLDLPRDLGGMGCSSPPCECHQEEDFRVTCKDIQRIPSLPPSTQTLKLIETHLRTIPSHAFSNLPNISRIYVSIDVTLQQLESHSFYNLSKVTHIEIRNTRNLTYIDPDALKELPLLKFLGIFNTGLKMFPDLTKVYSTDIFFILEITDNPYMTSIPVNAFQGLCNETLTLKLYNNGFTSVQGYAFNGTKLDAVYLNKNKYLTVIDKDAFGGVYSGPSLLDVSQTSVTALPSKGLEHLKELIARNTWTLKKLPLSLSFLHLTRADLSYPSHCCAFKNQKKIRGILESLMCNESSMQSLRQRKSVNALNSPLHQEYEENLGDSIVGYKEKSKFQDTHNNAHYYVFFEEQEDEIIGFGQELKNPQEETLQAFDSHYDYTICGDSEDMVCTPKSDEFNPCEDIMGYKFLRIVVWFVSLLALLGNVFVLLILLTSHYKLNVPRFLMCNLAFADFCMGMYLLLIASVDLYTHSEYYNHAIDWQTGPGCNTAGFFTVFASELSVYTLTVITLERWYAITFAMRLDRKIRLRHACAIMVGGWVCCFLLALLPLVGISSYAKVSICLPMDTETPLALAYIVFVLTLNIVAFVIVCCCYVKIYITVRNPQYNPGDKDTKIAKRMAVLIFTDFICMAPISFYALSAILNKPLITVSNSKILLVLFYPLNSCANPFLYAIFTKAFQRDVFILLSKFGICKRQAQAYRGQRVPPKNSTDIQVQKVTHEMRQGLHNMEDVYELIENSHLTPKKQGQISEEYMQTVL
Androgen receptor (Homo sapiens), sequence (P10275 whole entry, looked up): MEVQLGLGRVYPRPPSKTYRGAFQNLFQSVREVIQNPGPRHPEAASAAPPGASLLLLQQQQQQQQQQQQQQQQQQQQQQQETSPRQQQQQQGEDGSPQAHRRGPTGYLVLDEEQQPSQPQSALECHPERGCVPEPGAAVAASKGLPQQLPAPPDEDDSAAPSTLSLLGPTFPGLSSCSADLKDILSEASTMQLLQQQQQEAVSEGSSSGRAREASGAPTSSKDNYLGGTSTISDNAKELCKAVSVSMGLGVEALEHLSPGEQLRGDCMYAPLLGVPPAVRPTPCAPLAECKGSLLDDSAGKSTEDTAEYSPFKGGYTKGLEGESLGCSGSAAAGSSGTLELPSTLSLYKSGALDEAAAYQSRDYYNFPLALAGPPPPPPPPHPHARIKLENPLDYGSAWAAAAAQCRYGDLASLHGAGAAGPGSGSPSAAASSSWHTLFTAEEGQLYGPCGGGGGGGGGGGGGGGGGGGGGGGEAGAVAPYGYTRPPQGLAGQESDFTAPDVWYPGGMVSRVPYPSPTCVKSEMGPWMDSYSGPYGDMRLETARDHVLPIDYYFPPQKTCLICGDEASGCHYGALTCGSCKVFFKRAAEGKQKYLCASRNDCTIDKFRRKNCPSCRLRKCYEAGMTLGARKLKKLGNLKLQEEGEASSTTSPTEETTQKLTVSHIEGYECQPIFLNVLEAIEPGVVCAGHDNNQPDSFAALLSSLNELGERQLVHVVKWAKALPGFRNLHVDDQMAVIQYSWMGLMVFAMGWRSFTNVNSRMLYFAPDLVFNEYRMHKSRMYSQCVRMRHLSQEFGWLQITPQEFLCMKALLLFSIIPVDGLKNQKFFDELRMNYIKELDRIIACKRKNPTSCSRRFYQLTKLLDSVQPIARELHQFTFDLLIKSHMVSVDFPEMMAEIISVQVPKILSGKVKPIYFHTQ
Estrogen receptor (Homo sapiens), sequence (P03372 whole entry, looked up): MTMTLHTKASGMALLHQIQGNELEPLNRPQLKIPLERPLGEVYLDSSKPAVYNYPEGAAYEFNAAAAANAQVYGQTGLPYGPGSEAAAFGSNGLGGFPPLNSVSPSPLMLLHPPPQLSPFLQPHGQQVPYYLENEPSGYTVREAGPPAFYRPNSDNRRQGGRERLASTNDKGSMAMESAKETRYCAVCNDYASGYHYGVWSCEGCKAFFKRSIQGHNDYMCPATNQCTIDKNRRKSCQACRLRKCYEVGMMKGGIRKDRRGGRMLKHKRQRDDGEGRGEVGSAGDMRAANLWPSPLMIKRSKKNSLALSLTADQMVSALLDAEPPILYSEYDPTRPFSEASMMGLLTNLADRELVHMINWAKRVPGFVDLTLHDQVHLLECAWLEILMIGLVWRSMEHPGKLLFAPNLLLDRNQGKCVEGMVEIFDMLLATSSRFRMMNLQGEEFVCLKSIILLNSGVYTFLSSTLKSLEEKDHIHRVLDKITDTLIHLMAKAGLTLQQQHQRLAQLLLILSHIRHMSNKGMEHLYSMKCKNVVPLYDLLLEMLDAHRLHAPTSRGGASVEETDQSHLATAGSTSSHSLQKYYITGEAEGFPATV

CCCNCC(O)COc1ccccc1C(=O)CCc1ccccc1 (stereo not given)
inactive: [1] | [2] | [3] | [4] | [5] | [7] | [8] | [11] | [12]
active: [6] 4.73 µM | [9] 26.6 µM | [10] 23.7 µM

S=C([S-])NCCNC(=S)[S-].[Mn+2]
inactive: [1] | [2] | [3] | [4] | [5] | [6] | [7] | [13] | [8] | [10] | [11] | [14] | [12]

CCOC(=O)C(F)(F)F
inactive: [1] | [2] | [3] | [15] | [4] | [5] | [6] | [8] | [9] | [10] | [11] | [14] | [12]

C=C1C(=C/C=C2\CCC[C@]3(C)[C@@H]([C@H](C)/C=C/[C@@H](O)C4CC4)CC[C@@H]23)C[C@@H](O)C[C@@H]1O
active: [6] 0.0007 µM | [9] 26.6 µM
inactive: [1] | [2] | [3] | [15] | [4] | [5] | [16] | [17] | [11] | [14]

O=C(O)c1nc(Cl)c(Cl)c(Cl)c1Cl
inactive: [1] | [2] | [3] | [15] | [4] | [5] | [8] | [10] | [11] | [14]

CC(C)(COC(=O)c1ccccc1)COC(=O)c1ccccc1
inactive: [1] | [2] | [3] | [15] | [4] | [6] | [7] | [13] | [8] | [9] | [10] | [11] | [14] | [12]

Cc1ccccc1S(=O)(=O)O
inactive: [1] | [2] | [3] | [15] | [4] | [5] | [7] | [13] | [8] | [9] | [10] | [11] | [14] | [12]

CCc1cc(C2=C(C(=O)O)N(c3ccccc3C(F)(F)F)S(=O)(=O)c3ccccc32)cc2c1OCO2
active: [15] 12.1 µM | [4] 12.1 µM | [9] 15.2 µM
inactive: [1] | [2] | [3] | [6]

CCCCCCCCCCCCN1CCCCCC1=O
active: [9] 30.6 µM
inactive: [1] | [2] | [3] | [15] | [4] | [5] | [7] | [8] | [10] | [11] | [12]

CC(C)(C)OCC1CO1 (stereo not given)
inactive: [1] | [2] | [3] | [15] | [4] | [5] | [7] | [13] | [8] | [9] | [10] | [11] | [12]
